Assay outcomes from PubChem BioAssay.
Eya2 inh: qHTS Assay for Inhibitors of the Phosphatase Activity of Eya2 | AID 488837, 2010 | recombinant Eya2, OMFP fluorescence dephosphorylation (OMFP is methylfluorescein phosphate) | actives 0.006% (n = 330,000) | Potency, µM (series often up to 76.9 µM), for inactives: top-dose activity, negative = inhibition, actives largely listed as inhibitors; further: potency means the concentration at half of the fitted maximal effect
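Eya2 protein (added as 0.2 uM solution) was preincubated with compound for 10 min at ambient temperature in 50 mM HEPES pH 7.5, 50 mM NaCl, 5 uM MgCl2, 0.05% BSA, 1 mM DTT. OMFP (added at 50 uM) then reacted 10 min; fluorescence read at 485/525 nm.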
Six1-Eya2 inh: qHTS Assay for Inhibitors of the Six1/Eya2 Interaction; activity change, % (concentration not given with the values); AlphaScreen GST-Six1/His-Eya2 binding, biochemical; hits give low values; actives 0.56% (n = 360,000); Homeobox protein SIX1 (Homo sapiens) + Protein phosphatase EYA2 (Homo sapiens), …; AID 651725, 2012; in the data active means activity change below about -65%; inconclusive means mostly about -30% to -63%
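Six1/Eya2 binding was read as AlphaScreen signal after compounds were pinned into GST-Six1 plus His-tagged Eya2 (5X stock 250/500 nM) in pH 8.0 Tris/NaCl/TCEP buffer, beads added, then incubated 1 h, 37 C, dark.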
CtBP-E1A inh: qHTS Assay for Inhibitors of the CtBP/E1A Interaction. activity change, % (no concentration beside the values). AlphaScreen GST-E1A/His-CtBP binding, 1536-well; hits give low values. actives 0.49% (n = 340,000); in the data active means activity change below about -65%; inconclusive means mostly about -30% to -63%
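Steps: dispense buffer (Tris pH 8.0, NaCl 300 mM, TCEP 1 mM, BSA, Tween 20); add 5X protein mix (GST-E1A, His-CtBP, 125 nM each); pin 23 nL compound; 2 h at 37 °C, dark; add 5X beads (50 ug/mL); 1 h; read.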
rTrxR1 inhibitor: qHTS Assay for Inhibitors of Mammalian Selenoprotein Thioredoxin Reductase 1 (TrxR1): qHTS | Potency, µM (top dose mostly 114 µM), without a hit: at the highest dose activity change, negative = inhibition, usual class: inhibitors | actives 1% (n = 390,000) | recombinant rTrxR1, NADPH fluorescence consumption, selenite substrate; further: potency means the concentration at half of the fitted maximal effect; nearly all actives have a fitted effect of over 65% in size
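Rat TrxR1 (90 nM in the dispensed reagent) was pre-reduced with 400 uM NADPH for 5 min at room temperature, then incubated with compound for 15 min. After 400 uM selenite was added, NADPH fluorescence (Ex 340/Em 450 nm) was followed for 8 min.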
GALK inhibitor: qHTS Assay for Inhibitors of Human Galactokinase (GALK); Purified GALK, Kinase-Glo residual ATP luminescence; actives 0.007% (n = 270,000); P51570; Potency, µM (top dose mostly 57.5 µM), for inactives: top-dose activity change, negative = inhibition, usual class: inhibitors; further: potency means the concentration at half of the fitted maximal effect
Target sequence (P51570 whole entry, looked up): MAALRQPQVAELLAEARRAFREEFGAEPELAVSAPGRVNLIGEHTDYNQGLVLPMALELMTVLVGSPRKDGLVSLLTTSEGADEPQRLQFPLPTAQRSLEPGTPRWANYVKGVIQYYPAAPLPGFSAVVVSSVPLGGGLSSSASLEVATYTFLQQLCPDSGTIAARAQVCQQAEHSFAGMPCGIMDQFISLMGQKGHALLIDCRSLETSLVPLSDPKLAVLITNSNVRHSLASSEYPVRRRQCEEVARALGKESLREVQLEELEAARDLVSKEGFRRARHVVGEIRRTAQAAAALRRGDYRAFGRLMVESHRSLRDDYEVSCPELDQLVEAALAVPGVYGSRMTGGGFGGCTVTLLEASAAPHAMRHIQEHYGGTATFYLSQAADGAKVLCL
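Quantitative HTS: GALK 5 nM, ATP 35 uM, galactose 100 uM, 1 h room temperature, then luciferase-based ATP detection.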
TrxR1 substrate: qHTS Assay for Substrates of Mammalian Selenoprotein Thioredoxin Reductase 1 (TrxR1): qHTS. Thioredoxin reductase 1, cytoplasmic (Rattus norvegicus), O89049. actives 0.01% (n = 390,000). Potency, µM (doses to about 114 µM), for the others: top-dose activity change, negative = substrate turnover. purified TrxR1 substrate turnover, NADPH consumption readout; further: potency means the concentration at half of the fitted maximal effect; nearly all actives have a fitted effect of over 50% in size
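Rat TrxR1, dispensed at 90 nM, was prereduced with 400 uM NADPH (final) for 5 min at ~22 deg C, then incubated with compound 15 min before 400 uM selenite. A first-read NADPH fluorescence drop versus no-compound background flagged substrates.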
Numbers without * were called inactive; ? = inconclusive; . = no result shown; ! = not active in a repeat; [ ] = another dose, or the depositor's remark. Hits are enriched below; roughly 1.5% of the tested compounds scored in any of these assays. Unless noted, the call rests on the fitted dose curve; in most records, active means well fitted curve in the direction sought with a large enough effect; inconclusive means small, poorly fitted or top-dose-only effect, or another doubt; inactive means no such curve, though single readings can be large; an effect the other way counts as inactive or inconclusive. On the % scale 0 is the no-effect control and ±100 the full control effect.

SMILES | Eya2 inh | Six1-Eya2 inh | CtBP-E1A inh | rTrxR1 inhibitor | GALK inhibitor | TrxR1 substrate
COc1ccc(C(NC(=O)/C=C/c2ccco2)c2ccc(OC)c(OC)c2)cc1 (stereo not given) | -1% | -13 | 0 | 50µM* | 0% | -8%
Cc1ccc(C)c(CSc2nc3ccncc3n2CC(=O)Nc2ccc(N(C)C)cc2)c1 | . | . | . | 12% | . | -2%
O=C(CCC(=O)Nc1ccc(F)cc1)N/N=C/c1cc([N+](=O)[O-])ccc1O | 10% | ? | -86* | 12% | 9% | -10%
CC(Oc1ccc(F)cc1)C(=O)Nc1nc(-c2ccccn2)cs1 (stereo not given) | -24% | -28 | -79* | 23%[57.1 µM] | . | -4%[57.1 µM]
O=C(Oc1ccc(C(=S)N2CCOCC2)cc1)c1ccc([N+](=O)[O-])cc1[N+](=O)[O-] | 3% | -3 | 9 | 1% | 8% | -7%
Cc1ccc(C(=O)Oc2cc(C)n(C)c(=O)c2)cc1 | -3% | -95* | -23 | 11%[57.1 µM] | -3% | -10%
Nc1cccnc1Sc1cccc(Cl)c1 | -5% | -5 | 0 | 10µM* | . | 19%
COc1ccc(/C=C/C(=O)NCC(=O)N/N=C/c2cc(Br)ccc2OC)cc1 | -9% | -3 | 7 | 7% | . | -10%
COc1ccccc1CNC(=O)CCS(=O)(=O)c1cccc2nonc12 | 3% | 3 | 2 | ? | 2% | 0%
O=[N+]([O-])c1cc(S(=O)(=O)NCCN2CCOCC2)ccc1Sc1nnnn1-c1ccccc1 | -3% | 2 | 23 | 20µM* | -1% | -4%
O=c1cc(-c2ccc(OCc3ccccc3)cc2)oc2cc(OCc3ccccc3)cc(OCc3ccccc3)c12 | -4% | -2 | 3 | 40µM* | . | 4%
CCN(CC)c1ccc(NC(=O)C2CCN(S(=O)(=O)c3cnc[nH]3)CC2)c(C)c1 | . | . | . | 9% | . | -3%
CN(C(=O)COC(=O)c1nc(Cl)c(Cl)c(Cl)c1Cl)C1CCS(=O)(=O)C1 (stereo not given) | -2% | -2 | 8 | 14µM* | 6% | 8%[57.1 µM]
CCOc1ccccc1N(CC)C(=O)Cn1ncc2c1-c1ccccc1OC2 | . | . | . | 14% | . | 2%
COc1cc(-c2noc(-c3ccc(N4CCOCC4)c([N+](=O)[O-])c3)n2)cc(OC)c1OC | . | . | . | -23% | . | -2%
CN(C)CC/C=C1/c2ccccc2CS(=O)(=O)c2ccccc21 | . | 0 | -4 | 14% | . | 3%
Cc1cc(=O)n2nc(N3CCC(C(=O)NCc4ccc(Cl)cc4)CC3)sc2n1 | -4% | -65* | . | 14% | -5% | -5%
CC(C)(C)NC(=O)CCN(/N=C/c1ccccc1F)C1=NS(=O)(=O)c2ccccc21 | 1% | 6 | 2 | -15% | . | -9%[57.1 µM]
NS(=O)(=O)c1cc(C(=O)OCC(=O)Nc2ccccc2[N+](=O)[O-])ccc1Cl | 4% | -4 | 0 | -2%[57.1 µM] | 0% | 3%[57.1 µM]
CCN(c1ccccc1)c1ncnc2c1cnn2-c1ccc(C)cc1C | . | . | . | 3%[57.1 µM] | . | -3%[57.1 µM]
Oc1ccc(CNc2cccc(C(F)(F)F)c2)c2cccnc12 | -3% | . | . | . | . | .
Nc1c(O)ccc2c1C(=O)c1ccccc1C2=O | -16% | -74* | ? | -19% | 3% | -8%
CC(=O)NC(c1cccs1)c1cc([N+](=O)[O-])c2cccnc2c1O (stereo not given) | 0% | -89* | -87* | -24% | . | -14%
O=C(O)CC1=C(O)C(=O)N(c2ccccc2)C1c1ccccc1 (stereo not given) | -22% | -2 | 5 | 45µM* | 0% | -8%
CC(C)Cn1c([N+](=O)[O-])nc2c1c(=O)[nH]c(=O)n2C | 4% | 3 | -3 | -53% | . | 2%[57.1 µM]
SMILES | Eya2 inh | Six1-Eya2 inh | CtBP-E1A inh | rTrxR1 inhibitor | GALK inhibitor | TrxR1 substrate
COC(=O)c1sc(=S)sc1C(=O)OC | 10% | -89* | 13 | -29% | 2% | -5%
O=C(CCS(=O)(=O)c1ccccc1)Nc1nc(-c2ccccn2)cs1 | . | -11 | -80* | 8%[57.1 µM] | . | 4%[57.1 µM]
CCOC(=O)/C=C1\CC(C(=O)OCC)Oc2c(OC)cccc21 (stereo not given) | 2% | 2 | -2 | 28µM*! | . | 3%
Cc1ccc(-n2c(=O)[nH]c3sc4c(c3c2=O)CCCC4)cc1 | . | . | . | ? | . | -1%[2.29 µM]
CCOC(=O)C1=C(C)OC(=Cc2ccccc2)C1=O | . | 1 | -7 | . | . | .
Cc1ccccc1N/N=C/c1sc(=O)n(Cc2cccc(C(=O)O)c2)c1Cl | -3% | -3 | -8 | 50µM* | 2% | 1%
Cc1c(NC(=S)N/N=C\c2ccccc2O)c(=O)n(-c2ccccc2)n1C | -3% | -90* | 32 | ? | -1% | -2%
CCOC(=O)c1c(C)oc2c1c(C(c1ccccc1)N1CCOCC1)c(O)c1ccccc12 (stereo not given) | -8% | -5 | -3 | -18%[57.1 µM] | -2% | 2%[57.1 µM]
COc1cc2c(cc1OC)-c1cc(Nc3ccc(C(=O)O)cc3)nc(=O)n1CC2 | 5% | ? | -14 | 28%[57.1 µM] | -3% | 48%
Cc1ccc(/C=C/S(=O)(=O)NCC(=O)OCC(=O)Nc2ccc(C(N)=O)cc2)cc1 | -17% | -4 | -6 | 25% | . | 8%
CCn1c(=O)c2sccc2n2c(CCC(=O)Nc3ccc(F)cc3)nnc12 | . | . | . | 14% | . | 6%
CCOC(=O)c1c(Nc2ccc(C)cc2)nnc(-c2ccccc2)c1-c1ccccc1 | . | . | . | 10% | . | -2%
COc1ccc(C(=O)Nc2nnc(S(=O)(=O)N(C)c3ccc(Cl)cc3)s2)cc1OC | . | . | . | 29% | . | 5%
COc1ccc(CCN2C(=O)c3oc4ccc(F)cc4c(=O)c3C2c2ccc(C(C)(C)C)cc2)cc1 (stereo not given) | . | . | . | 25% | . | 4%
O=C(O)CN1C(=O)C=CC1=O | . | -4 | 1 | . | . | .
O=C(O)c1cccc(Cn2c(Cl)c(/C=N/NC(=O)c3ccco3)sc2=O)c1 | 1% | -2 | -11 | 79µM* | -6% | -19%
COc1cccc(NC(=O)CCN2C(=O)c3ccccc3Sc3ncccc32)c1 | -8% | -1 | 2 | 71µM* | -3% | -2%
CN(C)c1ccc(C=c2c3cc([N+](=O)[O-])ccc3n3c2cc(-c2ccccc2)[n+]3C)cc1 | . | -80* | 6 | 40µM* | . | -19%
CCn1c(=O)c([N+](=O)[O-])c(NCCN(C)C)c2ccccc21 | 14% | -3 | 2 | 17% | 0% | 6%
